The sample as a whole holds a higher share of hits than the screen did.
HT1080-NT tox = kills 2HG-producing HT-1080-NT fibrosarcoma cells; HT-1080-NT fibrosarcoma viability, CellTiter-Glo ATP luminescence, 48 h; Potency, µM (doses to about 46.1 µM), for inactives: at the highest dose activity, negative = less viability, hits mostly cytotoxic; 360,000 tested, 1.6% active; AID 686970;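 further: NT is the 2HG producing partner of a matched IDH1 knockdown line; potency means the concentration at half of the fitted maximal effect; 0% = DMSO-treated cells and -100% = media-only wells without cells; nearly all actives have a fitted effect of over 55% in size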
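Viability of the 2HG-overproducing fibrosarcoma line after 48 hours of compound exposure at 37 degrees C was determined by luminescence with CellTiter-Glo, and concentration-effect curves were then fitted and categorized.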
DT40 TDP1 CPT = growth inhibition of DT40 Tdp1-/-;hTDP1 cells with camptothecin (screen for TDP1 inhibitors); 420,000 tested, 12% active; chicken DT40 Tdp1-/-;hTDP1 cells + 20 nM CPT, ATP luminescence, 48 h; Potency, µM (highest dose often 46.2 µM), for inactives: at the highest dose activity change, negative = growth inhibition, actives largely listed as inhibitors; further: potency means the concentration at half of the fitted maximal effect; nearly all actives have a fitted effect of over 55% in size
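Cell growth measured by CellTiter-Glo luminescence after a minimum 48 h, 37 C compound exposure with 20 nM CPT in Tdp1-knockout DT40 cells stably expressing hTDP1, seeded 400/well; qHTS titration format.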
DT40 TDP1 no CPT = qHTS for Inhibitors of human tyrosyl-DNA phosphodiesterase 1 (TDP1): qHTS in cells in absence of CPT. DT40 Tdp1-/- hTDP1 cells, no CPT, ATP luminescence, 48 h. Potency, µM (series often up to 46.2 µM), without a hit: top-dose activity change, negative = growth inhibition, actives largely listed as inhibitors. 420,000 tested, 15% active. AID 686978, 2013; further: potency means the concentration at half of the fitted maximal effect; nearly all actives have a fitted effect of over 55% in size
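No-CPT arm: Tdp1-/-;hTDP1 DT40 cells (400/well) plus compounds, incubated ≥48 hr at 37 °C. Readout CellTiter-Glo luminescence.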
ALOX12 inh = ALOX12 (human) lipoxygenase inhibition. P18054. AID 1671190. purified 12hLO, xylenol orange hydroperoxide absorbance. 580,000 tested, 1.1% active. Potency, µM (top dose mostly 108 µM), without a hit: top-dose activity change, negative = inhibition, actives largely listed as inhibitors; further: potency means the concentration at half of the fitted maximal effect
Target sequence (P18054 whole entry, looked up): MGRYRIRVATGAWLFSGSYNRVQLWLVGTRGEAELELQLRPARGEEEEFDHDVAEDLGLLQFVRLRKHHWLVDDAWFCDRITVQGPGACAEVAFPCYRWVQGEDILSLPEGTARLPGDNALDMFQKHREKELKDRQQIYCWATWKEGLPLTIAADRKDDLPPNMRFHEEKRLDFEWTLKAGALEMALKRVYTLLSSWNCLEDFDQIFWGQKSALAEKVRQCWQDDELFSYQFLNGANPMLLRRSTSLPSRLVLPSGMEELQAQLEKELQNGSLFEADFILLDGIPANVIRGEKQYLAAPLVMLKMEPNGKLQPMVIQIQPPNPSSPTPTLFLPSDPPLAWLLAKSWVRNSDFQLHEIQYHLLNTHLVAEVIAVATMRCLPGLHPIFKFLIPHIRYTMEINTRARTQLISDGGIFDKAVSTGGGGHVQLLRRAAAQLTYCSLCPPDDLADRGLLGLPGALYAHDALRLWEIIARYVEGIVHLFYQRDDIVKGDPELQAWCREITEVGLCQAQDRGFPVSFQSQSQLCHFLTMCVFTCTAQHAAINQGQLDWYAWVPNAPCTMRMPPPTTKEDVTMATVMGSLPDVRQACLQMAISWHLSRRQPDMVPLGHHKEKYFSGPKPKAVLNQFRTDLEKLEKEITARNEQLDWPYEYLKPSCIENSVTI
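Hydroperoxide product was detected by ferrous iron/xylenol orange as the 573 to 405 nm absorbance ratio. Arachidonic acid at 40 uM (final) was turned over for 30 min at room temperature by 150 nM human 12hLO, pH 7.0 Hepes buffer, after 15 min compound preincubation.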
HT1080 IDH1KD tx = kills HT-1080 cells with IDH1 knockdown; HT-1080 IDH1 knockdown viability, ATP luminescence, 48 h; Potency, µM (top dose mostly 46.1 µM), inactives show at the highest dose activity, negative = toxicity, usual class: cytotoxic; 360,000 tested, 2% active; AID 686971;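 further: potency means the concentration at half of the fitted maximal effect; 0% = DMSO wells and -100% = cell-free medium wells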
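Knockdown cells (IDH1KD HT-1080) received compounds 2 h after plating at 750 cells/well and were kept 48 h at 37 °C in 5% FBS RPMI. A CellTiter-Glo luminescence read gave % activity for curve fitting.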
IL-1B inflam inh = inhibitors of inflammasome signaling (IL-1 beta secretion) | THP-1 LPS/ATP IL-1B secretion, AlphaLISA, 16 h; stronger effect = lower value | 360,000 tested, 4.7% active | activity change, % at 57.5 µM; in the data active means activity change below about -50%; inconclusive means mostly about -30% to -49%
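THP-1 cells pretreated 1 hr with compounds (up to 57.5 uM final), then stimulated with LPS (250 ng/mL final) plus ATP (1.25 mM final); secreted IL-1B measured by AlphaLISA after 16 hr, decreased signal indicating inhibition.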
* marks the source's active call; other numbers are inactive results; ? = inconclusive; / = no result shown; [ ] = remark or other dose. Unless noted, the call rests on the fitted dose curve; in most records, active means well fitted curve in the direction sought with a large enough effect; inconclusive means small, poorly fitted or top-dose-only effect, or another doubt; inactive means no such curve, though single readings can be large; an effect the other way counts as inactive or inconclusive. Unless noted, on the % scale 0 is the no-effect control and ±100 the full control effect.

SMILES	HT1080-NT tox	DT40 TDP1 CPT	DT40 TDP1 no CPT	ALOX12 inh	HT1080 IDH1KD tx	IL-1B inflam inh
O=C(O)c1ccc(/C=N/Nc2ccc(F)cc2F)cc1	3.26µM*	14.1%	1.7%	?	5.17µM*	3.0
O=C(OCc1cn([C@@H]2C[C@H](c3ccc(Cl)cc3)N(C(=O)c3cccs3)C[C@H]2O)nn1)c1ccccc1	-18.7%	-5.4%	?	-6.2%	-15.8%	-4.2
O=C(C[C@@H]1C/C=C\C[C@@H](Cc2ccc(F)cc2)C(=O)OCCNC1=O)NCCO	0.0%	6.8%	-15.7%	2.8%	0.0%	10.2
COc1ccccc1C(=O)Nc1ccccc1N1CCCCC1	-4.9%	?	18.4µM*	0.0%	-15.2%	-27.6
COc1ccc(OC)c(C2=NS(=O)(=O)N(C)C(C(=O)Nc3ccc(C(C)=O)cc3)=C2)c1	-4.0%	18.4µM*	14.6µM*	-21.3%	-6.9%	?
CCn1cc(C(=O)NCc2ccccc2OC)c(=O)c2cc(S(=O)(=O)N3CCCCC3)ccc21	/	18.4µM*	?	-25.7%	/	/
O=C(COC(=O)CC1CC2CCC1C2)Nc1ccc(Cl)c(S(=O)(=O)N2CCOCC2)c1 (stereo not given)	-14.2%	16.4µM*	?	-1.2%	?	44.0
Cc1ccc(C(=O)NNC(=O)COC(=O)c2ccccc2SCc2ccc(C#N)cc2)cc1	/	/	/	32.0%	/	/
O=C(Nc1ccccc1C(=O)OCC(=O)N1CCc2ccccc21)c1ccc([N+](=O)[O-])cc1Cl	/	/	/	-23.9%	/	/
CCCCCCC(=O)Nc1nc(C)c(-c2csc(Nc3ccccc3OC)n2)s1	-5.7%	?	20.6µM*	?	-14.4%	-0.7
COc1ccc(CSc2nc3ccncc3n2Cc2ccccc2)cc1	/	/	/	6.3%	/	/
CC(C)(C)c1ccc(-c2nnc(SCC(=O)N3CCOC3=O)n2C2CCCC2)cc1	/	/	/	-27.8%	/	/
CCCc1cc(=O)oc2cc(C)cc(OCC(=O)Nc3ccccn3)c12	7.3%	?	-24.5%	-17.4%	0.6%	25.8
COc1ccc(Nc2ncc3c(n2)CCN(Cc2ccccc2C)C3)c(OC)c1	/	?	10.3µM*	-0.7%	/	/
Cc1cc2nc3n(c(=O)c2n1CC(=O)NCc1ccccc1F)CCCCC3	/	/	/	9.6%	/	/
COc1ccc(NC(=O)Cn2nc(Cc3ccncc3)c3ccccc3c2=O)c(OC)c1	/	/	/	34.5%	/	/
COc1ccc(N2CSC3=C(C#N)C(c4cc(OC)c(OC)cc4OC)CC(=O)N3C2)c(OC)c1 (stereo not given)	-10.7%	?	?	28.2µM*	-2.5%	25.1
CCCCNC(=O)C1C(c2ccc(C(F)(F)F)cc2)=Nc2ccccc2N1C(=O)c1cccc(C(F)(F)F)c1 (stereo not given)	6.2%	?	?	-0.5%	8.6%	0.0
Cc1ccccc1NC(=O)N1CCN(C(=O)c2nsc3ccccc23)CC1	/	/	/	21.8%	/	/
CC1=NS(=O)(=O)N(Cc2ccccc2)C=C1C(=O)OCc1nc(-c2ccccc2)no1	/	/	/	20.0%	/	/
CCn1c(SC(C)C(=O)NCC2CCCO2)nc2scc(-c3ccccc3)c2c1=O (stereo not given)	-2.2%	18.4µM*	?	4.6%	1.1%	-2.9
O=C(NCC(=O)N1CCCC1)C(=O)Nc1ccc2cc[nH]c2c1	/	/	/	1.1%	/	/
O=C(NCc1cccnc1OCc1ccccc1)Nc1nnc(C2CC2)s1	/	/	/	56.4%	/	/
Cc1cc(C)nc(Nc2n[nH]c(COc3ccc4ccccc4c3)n2)n1	-0.1%	-11.0%	-18.9%	16.3%	2.0%	19.0
COc1ccc(C2CC(c3cccc(C(F)(F)F)c3)=NN2c2ccc(S(N)(=O)=O)cc2)cc1 (stereo not given)	?	?	25.9µM*	-49.1%	-27.7%	?
SMILES	HT1080-NT tox	DT40 TDP1 CPT	DT40 TDP1 no CPT	ALOX12 inh	HT1080 IDH1KD tx	IL-1B inflam inh
CNc1cc(C)nc(N2C[C@H](NC(=O)C3CCOCC3)[C@@H](C3CC3)C2)n1	/	/	/	36.9%	/	/
COc1cc(-c2cnc3c(NC=O)cc(-c4cccc(C(=O)NCCN(C)C)c4)cn23)cc(OC)c1OC	5.2%	?	14.6µM*	0.5%	-0.9%	129.1
CC(C)=CC1C(C(=O)Nc2ccc(S(=O)(=O)N3CCOCC3)cc2)C1(C)C (stereo not given)	-25.0%	?	?	-25.2%	-17.9%	-64.2*
Cc1ccc(NC(=O)c2oc3ccccc3c2NC(=O)c2cc3ccccc3o2)cc1	/	?	16.4µM*	-11.6%	/	/
COc1ccc(NC(=O)CN(C)C(=O)c2ccc3c(c2)CC(c2ccccc2)OC3=O)cc1 (stereo not given)	-2.9%	25.9µM*	16.4µM*	?	-0.9%	40.8
CCNC(=S)NCC12CC3CC(CC(C3)C1)C2	/	/	/	39.8µM*	/	/
CC1CC(C)CN(c2ncnc3c2cnn3C)C1 (stereo not given)	-11.0%	-15.4%	?	-0.8%	-13.8%	57.6
CCN(C)S(=O)(=O)c1cc2c(cc1Cl)Oc1cc(C)ccc1NC2=O	/	/	/	-0.3%	/	/
CCCOc1ccc(F)cc1-c1cc(C(=O)NCc2ccccc2OC)[nH]n1	-19.6%	?	?	17.7%	0.0%	-19.1
COc1ccc(-c2cc(C#N)nc(Oc3ccc(Cl)cc3)n2)cc1	6.3%	-1.0%	-0.6%	-19.3%	-1.2%	-5.1
COc1ccc(Oc2coc3cc(OC(=O)c4ccc(Br)cc4)ccc3c2=O)cc1	/	/	/	-3.3%	/	/
Cc1cc(NC(=O)CN2C(=O)c3cccnc3Sc3ccccc32)ccc1Br	/	?	23.1µM*	1.1%	/	/
CCCCCCc1cc2cc(S(=O)(=O)c3ccc(F)cc3)c(=O)oc2cc1O	?	20.6µM*	?	?	?	-0.8

Screening data from PubChem BioAssay.
